# Measurements published in PubChem BioAssay (NCI).
# The panel holds about 83,000 compounds, 20% with a hit somewhere; the sample as a whole holds those more often.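 A percent growth of 40 corresponds to 60% growth inhibition; 0 means no net growth; -100 means all cells died. Active threshold: below 10.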 A number with no mark means an inactive call. The source made the active and inactive calls.
# What was measured:
# Test in all cases: NCI-60 one-dose screen, 48 h (100 = growth as untreated, 0 = no growth, -100 = all killed)
# SR leukemia = conditions: 10 µM unless noted
# RPMI-8226 leukemia = conditions: 10 µM
# OVCAR-5 ovarian = conditions: 10 µM unless noted
# OVCAR-4 ovarian = conditions: 10 µM unless noted
# IGROV1 ovarian = conditions: 10 µM unless noted
# OVCAR-3 ovarian = conditions: 10 µM unless noted
# HS 578T breast = conditions: 10 µM unless noted
# T-47D breast = conditions: 10 µM
# BT-549 breast = conditions: 10 µM unless noted
# MDA-MB-435 melanoma = conditions: 10 µM unless noted
# SW-620 colon = conditions: 10 µM unless noted
# MCF7 breast = conditions: 10 µM unless noted
# HCT-116 colon = conditions: 10 µM unless noted
# HCC-2998 colon = conditions: 10 µM unless noted
# KM12 colon = conditions: 10 µM unless noted
# NCI/ADR-RES ovarian = conditions: 10 µM unless noted
# OVCAR-8 ovarian = conditions: 10 µM unless noted
# SK-OV-3 ovarian = conditions: 10 µM
Structure (SMILES),growth (SR leukemia),growth (RPMI-8226 leukemia) [%],growth (OVCAR-5 ovarian),growth (OVCAR-4 ovarian),growth (IGROV1 ovarian),growth (OVCAR-3 ovarian),growth (HS 578T breast),growth (T-47D breast),growth (BT-549 breast),growth (MDA-MB-435 melanoma),growth (SW-620 colon),growth (MCF7 breast),growth (HCT-116 colon),growth (HCC-2998 colon),growth (KM12 colon),growth (NCI/ADR-RES ovarian),growth (OVCAR-8 ovarian),growth (SK-OV-3 ovarian) [%]
O=C(Nc1ccc(F)cc1)c1ccc(C(=O)Nc2ccc(F)cc2)cc1,94.5%,113,101%,93.4%,109%,109%,106%,99.1%,112%,101%,109%,95.9%,96.2%,111%,108%,–,–,–
CCOc1ccc(-c2cnnn2-c2nonc2-n2cccc2)cc1,1.35% (active),12.5,41.1%,39.6%,36.5%,-37.1% (active),–,49%,41.1%,-31.2% (active),21.7%,21.9%,6.67% (active),0.666% (active),8.62% (active),-5.39% (active),–,–
O=C(N/N=C(\CS(=O)(=O)c1ccccc1)c1cc2ccccc2oc1=O)c1ccccc1,101%,112,101%,–,109%,111%,106%,101%,104%,103%,105%,102%,112%,106%,108%,107%,–,–
O=[N+]([O-])c1cc2c(cc1Br)-c1ccccc1C2,82.7%,–,124%,48.5%,87.1%,102%,94%,14.9%,76.8%,94.7%,83.6%,3.07% (active),84%,–,58.5%,81.6%,97.3%,90
O=[N+]([O-])c1ccc2nc(N/N=C/c3ccc(O)cc3)sc2c1,18.2%,–,113%,56%,46.6%,51.3%,83.5%,35.1%,28.6%,47.7%,63.7%,57.9%,23.3%,–,33.4%,81.7%,59.9%,82.4
COc1cccc(-c2ccc3c(c2)C2CCN(Cc4ccccc4)C3C2)c1 (centres undefined),18.4%,–,84.4%,86.5%,59.9%,72.2%,90%,76.3%,64.2%,9.08% (active),53.6%,60.1%,58.4%,83.5%,56.7%,68.8%,85%,71.1
FCOC(C(F)(F)F)C(F)(F)F,86.2%,–,103%,121%,111%,107%,107%,97.9%,103%,103%,101%,101%,103%,104%,103%,106%,107%,98
CN(C)c1ccc(/C=C(\C#N)c2cc3ccccc3n2C)cc1,22%,–,38.5%,40.3%,26.7%,-4.72% (active),20.9%,–,37.6%,-26.9% (active),21%,15.1%,10.6%,20.1%,18.5%,7.61% (active),34.8%,–
O=C1C(N2CCOCC2)=Cc2cccc3cccc1c23,40.8%,–,103%,90.5%,112%,101%,86.1%,86.6%,109%,102%,98.3%,66.2%,94.7%,–,95.8%,99.8%,96.1%,95.8
O=C(c1ccccc1)C(Br)C(Br)c1cccc([N+](=O)[O-])c1 (centres undefined),-33.3% (active),–,73.9%,29.3%,-29.7% (active),-23.4% (active),91.9%,–,74.8%,22.5%,-100% (active),24.8%,-91% (active),89.5%,33.7%,51.4%,18.6%,–
Cc1c(C(=O)Nc2nc(-c3ccccc3)cs2)nnn1-c1cccc2ccccc12,29.2% [50 µM],–,86.8% [50 µM],23.7% [50 µM],69.9% [50 µM],71.8% [50 µM],79.5% [50 µM],–,56.7% [50 µM],47.2% [50 µM],71.6% [50 µM],38.7% [50 µM],30% [50 µM],87.7% [50 µM],65% [50 µM],65.1% [50 µM],50.9% [50 µM],–
O=C1CCC(N2Cc3c(C#CCCCNC(=O)c4cc5c(o4)C(=O)c4ccccc4C5=O)cccc3C2=O)C(=O)N1 (centres undefined),12.1%,–,20.2%,-98.5% (active),-5.62% (active),-37.3% (active),-32.8% (active),7.33% (active),-94.8% (active),–,-34.7% (active),-68.6% (active),-25.5% (active),-64.1% (active),-1.98% (active),89.6%,4.59% (active),–
Cc1ccc(-c2nnc(COc3ccc(-c4nnc(N)s4)cc3)o2)cc1,5.12% (active),–,113%,58%,108%,98.1%,85%,101%,92.9%,72.4%,94.8%,68.3%,63.4%,107%,92.6%,95%,100%,80.7
Cc1cc(O)cc2c1[C@H]1CC[C@]3(C)[C@@H](O)CC[C@H]3[C@@H]1C=C2,40.3%,–,114%,110%,74.4%,108%,86.5%,96.5%,100%,7.81% (active),72%,109%,86.6%,48.4%,102%,53.2%,95.3%,115
O=c1nc(NO)[nH]c(=O)n1Cc1ccccc1,107%,–,101%,97%,106%,120%,100%,92.8%,103%,101%,108%,98.9%,105%,106%,105%,105%,104%,99.3
Oc1ccccc1/C=N/Nc1nc2ccccc2s1,43.7%,–,91.8%,19.9%,–,13.8%,65.2%,37.8%,51.4%,–,50.1%,20.2%,41.2%,–,22.1%,51.6%,57.3%,57.5
N#Cc1c(O)c2c(c(O)c1C#N)C(=O)c1ccccc1C2=O,15.4%,–,108%,10.9%,23.9%,-9.86% (active),70.1%,23.2%,69.1%,-91.2% (active),8.21% (active),46.2%,1.88% (active),34.5%,73.4%,0.847% (active),2.33% (active),109
COc1ncnc2c1ncn2C/C(Br)=C(\Br)CCl,8.2% (active),–,62.1%,-47.1% (active),11.5%,-94.2% (active),23.5%,1.25% (active),70.2%,3.99% (active),-73.6% (active),0.237% (active),-82.3% (active),89.8%,-5.61% (active),-40.4% (active),0.995% (active),148
Cc1ccc2c(N/N=C\c3ccco3)cc(C)nc2n1,-8.66% (active),–,80.4%,46.9%,49%,88%,86.3%,37.4%,87.7%,36.6%,39.5%,71.8%,21.5%,65.4%,74.8%,71.8%,69.6%,98.6
COC(=O)[C@H]1CCCN1C(=O)[C@H]1CCCN1C(=O)[C@@H](Cc1c[nH]c2ccccc12)NC(=S)Nc1cc(C(F)(F)F)cc(C(F)(F)F)c1,14.4%,–,76.4%,44.6%,22.7%,48.3%,12.3%,50.2%,91.9%,–,64.2%,26.1%,39.5%,31.8%,37.2%,89.9%,66.8%,77.2
CCOC(=O)c1sc(NC(=O)CN2CCC(Cc3ccccc3)CC2)nc1C,83.7%,–,103%,98.6%,87.6%,108%,83.4%,101%,104%,105%,95.8%,94.4%,81.5%,102%,106%,94.1%,110%,102
Cl.Fc1c[c-]c(-c2ccccn2)c(F)c1.[Pt].c1ccc([PH+](CC[PH+](c2ccccc2)c2ccccc2)c2ccccc2)cc1,-6.03% (active),–,-93.4% (active),-87.8% (active),-75.5% (active),-97.2% (active),-44.6% (active),-65.2% (active),-69.2% (active),-91.9% (active),-88.8% (active),-74.7% (active),-90.4% (active),-82.9% (active),-89.1% (active),-35.4% (active),-29.1% (active),–
Nc1nc(N)c(C=Nc2ccc(Br)cc2)c(Nc2ccc(Br)cc2)n1,64.2%,–,79.3%,107%,86.3%,149%,80.8%,76.8%,69.3%,84.7%,99.7%,72.7%,78.5%,83.5%,86.3%,77.6%,87.3%,104
N#C/C(=C\c1ccc[nH]1)c1cc2ccccc2[nH]1,68.3%,–,82.4%,24.1%,59.2%,81.1%,87.5%,–,66.9%,83.2%,96.3%,9.04% (active),63.4%,63.8%,30.7%,76.9%,74.9%,–
CC(=O)N(CC(O)CO)c1c(I)c(C(=O)NCCO)c(I)c(C(=O)NCC(O)CO)c1I (centres undefined),77.2%,–,99.8%,102%,103%,107%,116%,101%,94.3%,105%,109%,104%,97%,–,103%,–,95.9%,103
